# Screening data as filed in PubChem.
# CDC25B-CDK2 inh: human CDC25B-CDK2/CyclinA binding inhibition; AID 1259370; P30305+P24941; z-score (concentration not given with the values); 94,000 tested, 0.72% active; HTRF CDC25B-CDK2/CyclinA binding, anti-His/anti-Flag; active compounds read high; in the data active means z-score above about 3.2
# HIV TAR-Tat: HIV-1 TAR-Tat binding disruption; HIV-1 TAR RNA, Tat peptide displacement FRET; active compounds read high; z-score (test concentration not listed); 100,000 tested, 0.6% active; AID 1259389; active means z-score of 3 or more in at least 2 runs
# Numbers without * were called inactive; x = not tested or not shown. Compounds with a hit are over-represented: about 0.86% of the library has one in this group of screens.
SMILES,CDC25B-CDK2 inh,HIV TAR-Tat
CCCCCOC(=O)C1=C(C)Nc2nnnn2C1c1ccc(Cl)cc1 (stereo unspecified),0.31,-0.77
CCOC(=O)c1c(C)[nH]c(C)c1S(=O)(=O)NCC(=O)N1CCCCC1,x,1.01
Cc1ccc([C@@H]2Nc3c(F)cccc3[C@@H]3C=CC[C@@H]32)cc1,-1.75,x
O=C(COC(=O)c1cccs1)c1ccc(Cl)cc1,16.9*,x
Cc1ccc(/C=C/c2nn3c(-c4ccco4)nnc3s2)cc1,-1.84,-1.26
CCOC(=O)Cn1c2ccc(Cl)cc2c2nc3ccccc3nc21,19*,0.94
O=c1cnnc(Nc2ccc3c(c2)OCCO3)[nH]1,-1.29,2.04
CC(=O)C(C(C)=O)C1=C([N+](=O)[O-])C(=O)C(=O)c2ccccc21,3.55*,x
CCOC(=O)c1noc(C)c1-c1csc(CS(=O)(=O)c2ccc(Cl)cc2)n1,-0.43,x
O=C(Cc1csc(-c2ccccc2)n1)Nc1nc(-c2ccccc2)cs1,0.55,0.46
CC(=O)Oc1cccc(O)c1,x,1.26
O=C(O)c1cc(O)ccc1O,x,3.19
COC(=O)c1sc2ccc(N)cc2c1OC,5.4*,-2.79
Cc1cc(O)c(C=O)c2c1C(=O)Oc1c(C)c(O)c3c(c1O2)C(O)OC3=O (stereo unspecified),x,3.98*
COc1cc2c(NC3CCN(C(C)C)CC3)nc(C3CCCCC3)nc2cc1OCCCN1CCCC1,x,0.21
CC1=CC(C)(C)N(C(=O)CSc2nnc(-c3ccccc3)o2)c2ccccc21,-0.24,0
CSc1cccc(NC(=O)CSc2ncc(S(=O)(=O)c3ccccc3)c(=O)[nH]2)c1,0.3,-0.38
Fc1cc(NCc2ccccc2)nc(NCc2ccccc2)n1,-0.61,x
Cc1nc2ccc(-c3nc4ccc(N)cc4[nH]3)cc2[nH]1,4.99*,x
Cc1cc(C)c(S(=O)(=O)Nc2cc(Br)c(O)c3ccccc23)c(C)c1,18.6*,x
NC(=O)c1cccc2c3c([nH]c12)CCCC3,0.93,-2.45
O=S(=O)(c1ccc(-c2cc(C(F)(F)F)on2)s1)N1CCN(c2ccccc2)CC1,x,2.07
CCOc1c(C(=O)OC)sc2ccc(N)cc12,7.66*,-1.95
O=C(c1cc(O)c(O)c(O)c1)c1ccc(O)c(O)c1O,x,32.5*
O=C(O)c1cc(O)c(O)c(O)c1,x,6.76*
SMILES,CDC25B-CDK2 inh,HIV TAR-Tat
Cc1nc(N2CCCC2)c2c(C(=O)N3CCN(c4ccccc4)CC3)c(C)oc2n1,x,0.69
COc1ccc(S(=O)(=O)N(C(=O)c2ccco2)c2cc3sc(=O)oc3c3ccccc23)cc1,16.4*,1.8
CSc1scc2c1-c1nn(C(=O)c3ccc(Cl)cc3)cc1CC2,-1.42,x
CCc1ccc(N2CSC3=C(C#N)C(c4cccc(F)c4)CC(=O)N3C2)cc1 (stereo unspecified),5.18*,0.58
Cc1nn(-c2nncc(-c3ccc(F)cc3)n2)c2c1C(c1ccc(C(=O)O)cc1)CC(=O)N2 (stereo unspecified),-1.99,3.66*
CC1(C)N([O-])C2=C(c3ccccc3C2=O)[N+](=O)C1(C)C,16.8*,x
Fc1ccc(Cc2cn3cc(-c4ccccc4)nc3s2)cc1,-1.85,-0.15
O=C(O)c1ccc2c(c1)[C@@H]1C=CC[C@@H]1[C@H](c1cccc(Cl)c1)N2,0.38,x
CCc1cc2c(=S)[nH]cnc2s1,-0.86,x
COc1ccccc1/C=C/c1nn2c(Cc3ccccc3)nnc2s1,0.3,2.51
O=C(O)c1cc(-c2ccco2)nc2ccccc12,x,23.9*
Cc1ccccc1COc1ccc2oc(C)c(C(=O)O)c2c1,-1.67,x
N[C@H](CO)C(=O)O,-0.64,x
CCc1ccc(CN(C(=O)c2cc(=O)c3cc(CC)ccc3o2)C2CCS(=O)(=O)C2)cc1 (stereo unspecified),-1.09,-0.15
O=C1CCSc2ccc(S(=O)(=O)N3CCCc4ccccc43)cc2N1,x,-2.56
CN1CCc2nc3sc(C(=O)Nc4cccc(Cl)c4)c(N)c3cc2C1,-1.99,-1.59
Cc1c(C(=O)O)sc2ncnc(NC3CC3)c12,x,0.22
O=C(c1cnc2cc(-c3ccccc3)nn2c1)c1cc(Br)ccc1O,-0.74,-0.18
CCCC(=O)Nc1ccccc1SCc1cc(=O)n2nc(CCC)sc2n1,x,-1.68
